In paper PMC4336329 (PLoS ONE, 2015):
In all, about 310,000 compounds went through this assay and about 14,000 (4.5%) showed an effect of 50% or more. The effect is printed as a negative number. This excerpt belongs to a sample that is enriched for strong results.

Biological target: human ether-à-go-go-related gene (hERG) potassium channel (human, UniProt Q12809)
Experiment: primary screen, population patch clamp on CHO cells stably expressing hERG; higher = less effect of the substance
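Note: peak tail current of the secondary pulse compared with the same well before compound.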

human ether-à-go-go-related gene (hERG) potassium channel, sequence (Q12809 whole entry, looked up): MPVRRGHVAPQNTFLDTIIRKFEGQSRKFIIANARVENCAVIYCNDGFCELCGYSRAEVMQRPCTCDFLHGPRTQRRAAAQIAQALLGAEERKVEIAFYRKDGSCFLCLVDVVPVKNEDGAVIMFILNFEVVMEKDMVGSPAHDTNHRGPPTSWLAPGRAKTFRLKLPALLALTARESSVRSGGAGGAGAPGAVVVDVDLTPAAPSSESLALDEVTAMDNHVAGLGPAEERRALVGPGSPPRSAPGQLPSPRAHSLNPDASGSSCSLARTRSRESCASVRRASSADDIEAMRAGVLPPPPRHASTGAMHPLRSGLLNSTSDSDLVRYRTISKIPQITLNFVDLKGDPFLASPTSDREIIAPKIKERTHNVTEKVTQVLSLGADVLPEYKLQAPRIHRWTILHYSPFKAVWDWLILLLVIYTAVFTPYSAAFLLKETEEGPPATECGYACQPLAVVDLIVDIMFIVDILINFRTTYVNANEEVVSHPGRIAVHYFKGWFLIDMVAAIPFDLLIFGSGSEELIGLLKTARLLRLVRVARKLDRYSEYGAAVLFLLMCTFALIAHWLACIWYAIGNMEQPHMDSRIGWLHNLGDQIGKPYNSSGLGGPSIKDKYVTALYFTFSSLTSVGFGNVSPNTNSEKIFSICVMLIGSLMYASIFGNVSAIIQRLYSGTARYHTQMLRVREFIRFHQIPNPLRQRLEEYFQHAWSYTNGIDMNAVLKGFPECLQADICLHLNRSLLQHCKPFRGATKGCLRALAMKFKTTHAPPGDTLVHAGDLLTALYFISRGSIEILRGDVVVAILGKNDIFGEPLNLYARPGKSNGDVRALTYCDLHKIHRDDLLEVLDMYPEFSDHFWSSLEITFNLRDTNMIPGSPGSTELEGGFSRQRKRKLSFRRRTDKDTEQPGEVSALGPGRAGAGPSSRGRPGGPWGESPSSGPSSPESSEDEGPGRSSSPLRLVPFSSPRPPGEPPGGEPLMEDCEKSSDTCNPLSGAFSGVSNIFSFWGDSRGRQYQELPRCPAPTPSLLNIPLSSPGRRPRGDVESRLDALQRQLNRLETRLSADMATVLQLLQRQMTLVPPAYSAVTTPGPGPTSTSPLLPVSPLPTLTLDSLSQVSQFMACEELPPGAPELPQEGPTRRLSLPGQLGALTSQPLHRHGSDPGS

**Q.** With `Cc1ccc(C(=O)COC(=O)CNC(=O)Cc2ccccc2)cc1` as the compound, how does the “hERG current change (%, negative = inhibition) at 10uM” value read?
**A.** -2.44%

**Q.** With `Cc1ccccc1-c1nc(CN2CCC(C(=O)NC3CCCCC3)CC2)c(C)o1` as the compound, how does the “hERG current change (%, negative = inhibition) at 10uM” value read?
**A.** -67.7%

**Q.** `O=C(Nc1cccc(F)c1)c1cc(S(=O)(=O)NCCC2=CCCCC2)ccc1F` was tested. Which “hERG current change (%, negative = inhibition) at 10uM” value did it give?
**A.** 17.4%

**Q.** `O=C(Nc1ccc(OCC(F)(F)C(F)F)c(C(F)(F)F)c1)c1ccccc1O` was tested. Which “hERG current change (%, negative = inhibition) at 10uM” value did it give?
**A.** 9.65%

**Q.** Which “hERG current change (%, negative = inhibition) at 10uM” value does the source give for `COc1cccc(C(=O)Nc2cc(-c3cn4cccnc4n3)ccc2C)c1` here?
**A.** -12%

**Q.** How did the “hERG current change (%, negative = inhibition) at 10uM” value turn out when `COc1ccc(-c2[nH]ncc2CN2CCCOc3c(cccc3OC)C2)c(OC)c1` was run?
**A.** -48%

**Q.** How did the “hERG current change (%, negative = inhibition) at 10uM” value turn out when `COc1ccccc1CNc1ccc2nnc(CCNC(=O)c3ccc(C)cc3)n2n1` was run?
**A.** -0.303%

**Q.** `O=C(c1ccco1)N1CCN(c2cc(N3CCOCC3)c(F)cc2[N+](=O)[O-])CC1` was tested. Which “hERG current change (%, negative = inhibition) at 10uM” value did it give?
**A.** -49.6%

**Q.** Which “hERG current change (%, negative = inhibition) at 10uM” value does the source give for `COC(=O)CSc1nnc(-c2cccs2)n1-c1ccc(Cl)cc1` here?
**A.** -60.4%

**Q.** How did the “hERG current change (%, negative = inhibition) at 10uM” value turn out when `COc1cccc(/C=N/NC(=O)Cn2nc(C)c([N+](=O)[O-])c2C)c1O` was run?
**A.** -13.1%

**Q.** With `c1ccc(-c2nn3c(Cn4nnc5ccccc54)nnc3s2)nc1` as the compound, how does the “hERG current change (%, negative = inhibition) at 10uM” value read?
**A.** -14.4%

**Q.** How did the “hERG current change (%, negative = inhibition) at 10uM” value turn out when `CN(C)CCOC(=O)c1ccc2c(c1)S(=O)(=O)c1ccccc1C2=O.Cl` was run?
**A.** -6.3%

**Q.** How did the “hERG current change (%, negative = inhibition) at 10uM” value turn out when `Cc1c(Cl)c([N+](=O)[O-])nn1CCCC(=O)Nc1cccc(O)c1` was run?
**A.** -10.8%

**Q.** `Cc1nc2c(-c3ccc(F)cc3)c(C)nn2c(C)c1CCC(=O)N1CCN(c2ccccn2)CC1` was tested. Which “hERG current change (%, negative = inhibition) at 10uM” value did it give?
**A.** -69.5%

**Q.** For `O=P1(NCCCn2cc[n+](Cc3nc4ccccc4[nH]3)c2)C=C(c2ccccc2)OC(c2ccccc2)=C1.[Cl-]`, which “hERG current change (%, negative = inhibition) at 10uM” value is on record?
**A.** -63%

**Q.** How did the “hERG current change (%, negative = inhibition) at 10uM” value turn out when `O=C(CSc1nc(O)c(Cc2ccccc2)c(=O)[nH]1)Nc1ccccc1` was run?
**A.** 8.28%

**Q.** How did the “hERG current change (%, negative = inhibition) at 10uM” value turn out when `O=[N+]([O-])c1ccc(N2CCN(c3ccc(O)cc3)CC2)c(Cl)c1` was run?
**A.** -3.4%

**Q.** For `O=C(CSc1ncccn1)NNC(=O)c1ccccc1`, which “hERG current change (%, negative = inhibition) at 10uM” value is on record?
**A.** -4.48%

**Q.** How did the “hERG current change (%, negative = inhibition) at 10uM” value turn out when `CCN(CC)CCCn1c2c(c(SCC(=O)Nc3cccc(C)c3C)nc1=O)CCC2` was run?
**A.** -55.3%

**Q.** With `O=C(COc1ncnc2c(Cl)cc(Cl)cc12)NCCC1=CCCCC1` as the compound, how does the “hERG current change (%, negative = inhibition) at 10uM” value read?
**A.** 12.4%

**Q.** Which “hERG current change (%, negative = inhibition) at 10uM” value does the source give for `CN1C(=O)Cc2cc(S(=O)(=O)N3CCN(c4cccc(Cl)c4)CC3)ccc21` here?
**A.** 15.3%

**Q.** With `CCCCOc1ccc(CN2CCN(CC)CC2)cc1` as the compound, how does the “hERG current change (%, negative = inhibition) at 10uM” value read?
**A.** -14.2%

**Q.** Which “hERG current change (%, negative = inhibition) at 10uM” value does the source give for `CCCCc1ccc(-n2c(Cc3cccs3)n[nH]c2=S)cc1` here?
**A.** -56.3%

**Q.** For `COc1cc(CN2CCC(CO)(CCOc3ccccc3)CC2)cc(OC)c1OC`, which “hERG current change (%, negative = inhibition) at 10uM” value is on record?
**A.** -38.3%

**Q.** For `COc1ccc(C2N(C(=O)c3ccccc3)CCN2C(=O)c2ccc(C)cc2)cc1` (stereo not drawn), which “hERG current change (%, negative = inhibition) at 10uM” value is on record?
**A.** -24.9%

**Q.** Which “hERG current change (%, negative = inhibition) at 10uM” value does the source give for `CCOc1ccc(S(=O)(=O)N2CCC(C(=O)NCCc3ccccc3)CC2)cc1` here?
**A.** 29.1%

**Q.** For `O=C(CCc1nc2ccccc2n1-c1ccccc1)NCCO`, which “hERG current change (%, negative = inhibition) at 10uM” value is on record?
**A.** 6.97%

**Q.** For `COCc1c(C(=O)N2CCN(Cc3nc4ccccc4s3)CC2)oc2ccccc12`, which “hERG current change (%, negative = inhibition) at 10uM” value is on record?
**A.** -72.5%

**Q.** For `CSCCC(NC(=O)c1ccco1)C(=O)NCC(c1ccccc1)N(C)C` (stereo not drawn), which “hERG current change (%, negative = inhibition) at 10uM” value is on record?
**A.** -9.02%

**Q.** `CC(=O)c1ccc(NC(=O)c2ccc(COc3ccccc3[N+](=O)[O-])o2)cc1` was tested. Which “hERG current change (%, negative = inhibition) at 10uM” value did it give?
**A.** -8.46%

**Q.** `O=C1CCCN1c1cc(Cl)ccc1Cl` was tested. Which “hERG current change (%, negative = inhibition) at 10uM” value did it give?
**A.** 2.17%

**Q.** For `Cc1cc(C(=O)O)cc(Br)c1N`, which “hERG current change (%, negative = inhibition) at 10uM” value is on record?
**A.** 4.61%

**Q.** For `CN(C)C(CNC(C(=O)Nc1ccc(F)cc1)c1ccccc1)c1ccccc1` (stereo not drawn), which “hERG current change (%, negative = inhibition) at 10uM” value is on record?
**A.** -70.6%

**Q.** With `Cc1nc(N2CCN(c3ccccn3)CC2)c2c(C)c(C(=O)Nc3ccc(F)cc3)sc2n1` as the compound, how does the “hERG current change (%, negative = inhibition) at 10uM” value read?
**A.** -76.4%

**Q.** Which “hERG current change (%, negative = inhibition) at 10uM” value does the source give for `COC(=O)[C@@]1(Cc2ccc(F)cc2)[C@H]2c3cc(C(=O)N4CCCC4)n(Cc4ccc(C(F)(F)F)nc4)c3C[C@H]2CN1C(=O)c1ccccc1` here?
**A.** -8.27%

**Q.** For `Cc1cc(OCC(=O)NC2CCN(Cc3ccccc3)CC2)c2c(C)cc(=O)oc2c1`, which “hERG current change (%, negative = inhibition) at 10uM” value is on record?
**A.** -21.4%

**Q.** Which “hERG current change (%, negative = inhibition) at 10uM” value does the source give for `CN(CC(=O)NC1CCN(Cc2ccccc2)CC1)S(=O)(=O)c1ccc(Cl)cc1` here?
**A.** -40.2%

**Q.** For `COc1ccc(CN(CCO)CCO)cc1[N+](=O)[O-].Cl`, which “hERG current change (%, negative = inhibition) at 10uM” value is on record?
**A.** 3.54%

**Q.** Which “hERG current change (%, negative = inhibition) at 10uM” value does the source give for `c1ccc(-c2oc3ncnc(NCCN4CCOCC4)c3c2-c2ccccc2)cc1` here?
**A.** -21.3%

**Q.** For `Cc1sc(NC(=S)NC(=O)c2ccc(C(C)(C)C)cc2)c(C#N)c1C`, which “hERG current change (%, negative = inhibition) at 10uM” value is on record?
**A.** 6.48%

**Q.** `CCOC(=O)C1=C(C)N(CCCC(=O)O)C(=O)NC1c1ccccc1OS(=O)(=O)c1ccc(C)cc1` (stereo not drawn) was tested. Which “hERG current change (%, negative = inhibition) at 10uM” value did it give?
**A.** -15.2%

**Q.** With `COc1ccc(C(C)=O)cc1CN1CC=C(c2ccccc2)CC1` as the compound, how does the “hERG current change (%, negative = inhibition) at 10uM” value read?
**A.** -17%

**Q.** With `COc1ccc(-c2cnc3n2CCCCC3)cc1` as the compound, how does the “hERG current change (%, negative = inhibition) at 10uM” value read?
**A.** -33.1%

**Q.** For `Clc1cccc(CSc2nnc(-c3ccccn3)n2Cc2ccco2)c1`, which “hERG current change (%, negative = inhibition) at 10uM” value is on record?
**A.** -35.7%

**Q.** For `O=c1c2c3nc4ccccc4nc3n(/N=C/c3ccccn3)c2ncn1-c1ccccc1`, which “hERG current change (%, negative = inhibition) at 10uM” value is on record?
**A.** 19.8%

**Q.** For `CCC(=O)c1ccc(OCC(O)CN2CCCCC2)cc1.Cl` (stereo not drawn), which “hERG current change (%, negative = inhibition) at 10uM” value is on record?
**A.** -21.8%

**Q.** Which “hERG current change (%, negative = inhibition) at 10uM” value does the source give for `CN1C(=O)c2cccc(NCCCCCCN3C(=O)c4ccccc4C3=O)c2C1=O` here?
**A.** 5.41%

**Q.** Which “hERG current change (%, negative = inhibition) at 10uM” value does the source give for `CC(C)NC(=O)CSc1nc2[nH]ncc2c(=O)[nH]1` here?
**A.** 15.6%

**Q.** With `CC(Cc1cccs1)NC(=O)Nc1ccc(Cl)cc1` (stereo not drawn) as the compound, how does the “hERG current change (%, negative = inhibition) at 10uM” value read?
**A.** 1.12%

**Q.** For `Cc1[nH]c2ccc(OC(F)(F)F)cc2c1CCNCc1cccc([N+](=O)[O-])c1`, which “hERG current change (%, negative = inhibition) at 10uM” value is on record?
**A.** -25.4%

**Q.** Which “hERG current change (%, negative = inhibition) at 10uM” value does the source give for `CCn1c(C)[n+](CCOCC[n+]2c(C)n(CC)c3cc(Cl)c(Cl)cc32)c2cc(Cl)c(Cl)cc21.[I-]` here?
**A.** 6.82%

**Q.** With `CN1CCN(C(CNS(=O)(=O)c2ccc(Cl)cc2)c2cccnc2)CC1` (stereo not drawn) as the compound, how does the “hERG current change (%, negative = inhibition) at 10uM” value read?
**A.** -55.6%

**Q.** With `O=C(CSc1ncnc2c1oc1ccccc12)Nc1cccc(C(F)(F)F)c1` as the compound, how does the “hERG current change (%, negative = inhibition) at 10uM” value read?
**A.** 11%

**Q.** With `C/C(=N\NC(=O)c1nc2ccccn2c1C)c1cc2ccccc2o1` as the compound, how does the “hERG current change (%, negative = inhibition) at 10uM” value read?
**A.** -63%

**Q.** How did the “hERG current change (%, negative = inhibition) at 10uM” value turn out when `COc1ccccc1CN1CC(=O)N2CSC[C@H]2C1=O` was run?
**A.** 10.3%

**Q.** Which “hERG current change (%, negative = inhibition) at 10uM” value does the source give for `C=CCn1c(O)c(C(CC)=Nc2ccc3c(c2)CCC3)c(=O)[nH]c1=O` here?
**A.** 1.65%

**Q.** For `CCCOc1cccc(-c2cc(C(=O)N/N=C/c3ccccn3)c3ccccc3n2)c1`, which “hERG current change (%, negative = inhibition) at 10uM” value is on record?
**A.** 0.224%
